Inconclusive results are not listed. The source made the active and inactive calls. Unless noted, calls come from the whole dose curve; as a rule, active = well fitted curve in the direction sought with a large enough effect in the repeat runs; inconclusive = weak or mixed curves; inactive = no such curve, though single readings can be large; an effect the other way counts as inactive or inconclusive.
Key:
[1] = biological target: Retinoic acid receptor RXR-alpha (Homo sapiens) (UniProt P19793); experiment: qHTS assay to identify small molecule agonists of the RXR signaling pathway (AID 1159527; calls by dose curve; note: nearly all actives have a fitted effect of over 35% in size)
Retinoic acid receptor RXR-alpha (Homo sapiens), sequence (P19793 whole entry, looked up): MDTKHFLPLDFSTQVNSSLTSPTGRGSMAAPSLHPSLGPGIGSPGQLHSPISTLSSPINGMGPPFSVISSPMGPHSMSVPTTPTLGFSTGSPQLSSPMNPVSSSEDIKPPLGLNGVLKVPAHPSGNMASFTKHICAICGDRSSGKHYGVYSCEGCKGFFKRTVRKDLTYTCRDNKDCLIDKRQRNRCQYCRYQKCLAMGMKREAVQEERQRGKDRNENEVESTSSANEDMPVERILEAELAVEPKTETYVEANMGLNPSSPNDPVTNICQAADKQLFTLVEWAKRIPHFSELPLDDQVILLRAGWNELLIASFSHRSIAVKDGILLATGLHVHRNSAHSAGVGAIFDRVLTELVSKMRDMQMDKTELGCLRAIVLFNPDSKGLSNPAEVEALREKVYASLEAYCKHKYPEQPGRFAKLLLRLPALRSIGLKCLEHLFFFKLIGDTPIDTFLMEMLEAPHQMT
Method in brief: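 Read-out: beta-lactamase FRET ratio (405 nm excitation, 460 and 530 nm emission) after 2 hr substrate loading at room temperature. Cells were RXR-alpha-UAS-bla HEK 293T treated with compounds for 16 hr in 2% charcoal-stripped FBS medium.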

[2] = qHTS assay to identify small molecule agonists of the RXR signaling pathway - cell viability counter screen (AID 1159529); note: series mostly up to about 77 µM; nearly all actives have a fitted effect of over 50% in size
Method in brief: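 HEK 293T RXRa-bla cells, 2% CS-FBS; 5 h settle; cpd 16 h 37 C, 5% CO2; CellTiter-Glo 30 min RT, luminescence. Tetraoctyl ammonium bromide as positive control.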

[3] = qHTS assay to identify small molecule antagonists of the retinoid acid receptor (RAR) signaling pathway - cell viability counter screen (AID 1159551); note: nearly all actives have a fitted effect of over 35% in size
Method in brief: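 Luminescent ATP quantitation (CellTiter-Glo) gave cell viability in C3RL4 cells exposed to test chemicals for 6 h at 37 C alongside 1 uM final retinol.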

[4] = qHTS assay to identify small molecule antagonists of the retinoic acid receptor (RAR) signaling pathway (AID 1159552; note: nearly all actives have a fitted effect of over 50% in size)
Method in brief: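 Cells of the C3RL4 line were seeded, incubated overnight, then dosed with compounds in DMSO followed immediately by retinol (1 uM final). Six hours later luciferase detection reagent went in; signal was measured after 30 min at RT.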

[5] = qHTS assay to identify small molecule agonists of the retinoic acid receptor (RAR) signaling pathway (AID 1159553)
Method in brief: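 Luminescence from a RARE-driven luciferase reporter in C3RL4 cells served as the read-out, measured after 30 min with detection reagent at room temperature. Compounds in DMSO were applied for 6 hr at 37 C following overnight seeding.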

[6] = qHTS assay to identify small molecule antagonists of the estrogen related receptor (ERR) signaling pathway from Tox21 library - cell viability counter screen (AID 1224834); note: nearly all actives have a fitted effect of over 30% in size
Method in brief: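 Fluorescence from CellTiter-Fluor gives the viability read-out, taken 30 min after reagent addition. Before that, ERR cells seeded 6 h earlier were incubated with compounds for 17.5 h at 37 C.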

[7] = biological target: Luciferin 4-monooxygenase (Photinus pyralis) (UniProt P08659); experiment: qHTS assay to identify small molecule inhibitors of firefly luciferase (AID 1224835); note: series mostly up to about 120 µM; nearly all actives have a fitted effect of over 25% in size
Luciferin 4-monooxygenase (Photinus pyralis), sequence (P08659 whole entry, looked up): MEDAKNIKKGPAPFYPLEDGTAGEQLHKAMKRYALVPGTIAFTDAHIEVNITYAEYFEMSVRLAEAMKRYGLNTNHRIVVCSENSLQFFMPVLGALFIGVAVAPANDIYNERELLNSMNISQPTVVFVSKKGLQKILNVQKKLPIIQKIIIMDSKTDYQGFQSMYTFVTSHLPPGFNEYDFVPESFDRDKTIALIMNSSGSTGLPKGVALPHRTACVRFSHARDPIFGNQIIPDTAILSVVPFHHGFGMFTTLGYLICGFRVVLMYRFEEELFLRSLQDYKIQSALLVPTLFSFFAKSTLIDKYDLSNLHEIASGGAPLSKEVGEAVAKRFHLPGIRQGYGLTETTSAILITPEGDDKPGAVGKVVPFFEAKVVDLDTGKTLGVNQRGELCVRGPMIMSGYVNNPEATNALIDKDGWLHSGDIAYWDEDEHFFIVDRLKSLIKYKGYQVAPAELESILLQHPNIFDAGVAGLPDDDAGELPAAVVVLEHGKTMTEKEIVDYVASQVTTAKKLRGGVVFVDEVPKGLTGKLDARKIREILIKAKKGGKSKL
Method in brief: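 Quantitative HTS format; KM concentrations of both substrates. Purified P. pyralis FLuc activity quantified from luminescence images.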

[8] = qHTS assay to identify small molecule agonists of the constitutive androstane receptor (CAR) signaling pathway - cell viability counter screen (AID 1224836); note: series mostly up to about 92 µM; nearly all actives have a fitted effect of over 45% in size
Method in brief: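 HepG2-CYP2B6-hCAR, 2500 cells/well, 4 h pre-incubation; cpd 15 conc + PK11195 0.75 uM final; 23 h, 37 C/5% CO2; CellTiter-Fluor, fluorescence.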

[9] = qHTS assay to identify small molecule antagonists of the constitutive androstane receptor (CAR) signaling pathway - cell viability counter screen (AID 1224837); note: series mostly up to about 92 µM; nearly all actives have a fitted effect of over 45% in size
Method in brief: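 HepG2-CYP2B6-hCAR cells, 2500/well, 4 hr pre-incubation; compound titration, 15 conc.; CITCO 50 nM final; 23 hr, 37 C/5% CO2; CellTiter-Fluor, fluorescence intensity.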

[10] = biological target: Nuclear receptor subfamily 1 group I member 3 (Homo sapiens) (UniProt Q14994); experiment: qHTS assay to identify small molecule antagonists of the constitutive androstane receptor (CAR) signaling pathway (AID 1224838);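 note: HepG2 cells stably expressing hCAR with CYP2B6 luciferase reporter stimulated by CITCO; nearly all actives have a fitted effect of over 40% in size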
Nuclear receptor subfamily 1 group I member 3 (Homo sapiens), sequence (Q14994 whole entry, looked up): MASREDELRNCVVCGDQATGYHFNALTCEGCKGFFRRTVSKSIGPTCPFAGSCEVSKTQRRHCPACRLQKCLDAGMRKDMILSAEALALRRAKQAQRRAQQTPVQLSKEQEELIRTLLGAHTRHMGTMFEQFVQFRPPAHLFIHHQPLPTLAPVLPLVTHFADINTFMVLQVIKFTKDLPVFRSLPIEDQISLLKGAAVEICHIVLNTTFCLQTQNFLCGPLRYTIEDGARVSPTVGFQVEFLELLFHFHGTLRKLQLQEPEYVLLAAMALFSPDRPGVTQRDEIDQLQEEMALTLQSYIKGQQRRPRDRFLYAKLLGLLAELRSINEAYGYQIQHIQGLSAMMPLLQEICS
Method in brief: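 HepG2-CYP2B6-hCAR cells; 4 h pre-incubation; cpd (15 conc) + CITCO 50 nM final; 24 h, 37 C/5% CO2; ONE-Glo, luminescence.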

[11] = biological target: Nuclear receptor subfamily 1 group I member 3 (Homo sapiens) (UniProt Q14994); experiment: qHTS assay to identify small molecule agonists of the constitutive androstane receptor (CAR) signaling pathway (AID 1224839);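 note: HepG2 cells stably carrying human CAR and a CYP2B6 luciferase reporter; series mostly up to about 92 µM; nearly all actives have a fitted effect of over 15% in size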
Method in brief: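 HepG2-CYP2B6-hCAR cells, 2500/well, 4 h pre-incubation; compounds 15 conc.; PK11195 0.75 uM final; 24 h, 37 C/5% CO2; ONE-Glo luciferase read.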

[12] = qHTS assay to identify small molecule antagonists of the estrogen related receptor signaling pathway with the pleiotropic PPARgamma coactivator (PGC) from Tox21 10K library - cell viability counter screen (AID 1224840; active = well fitted cell-killing curve with a large enough effect in the repeat runs, not every such curve was filed as active; note: nearly all actives have a fitted effect of over 40% in size)
Method in brief: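 PGC/ERR cells, 2,000/well; 6 h pre-incubation 37 C/5% CO2; cpd in DMSO via pin tool; 17.5 h 37 C; CellTiter-Fluor, 30 min; fluorescence.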

[13] = qHTS assay to identify small molecule antagonists of the estrogen related receptor signaling pathway with the pleiotropic PPARgamma coactivator (PGC) from Tox21 10K library (AID 1224841; call rule not given here; note: series mostly up to about 92 µM; actives are mostly falling curves and most rising ones were filed inactive; nearly all actives have a fitted effect of over 50% in size)
Method in brief: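 PGC/ERR cell line, 2,000 cells/well; 6 h pre-incubation 37 C/5% CO2; compounds (DMSO) pinned in; 18 h, 37 C; One-Glo, 30 min RT; luminescence.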

[14] = qHTS assay to identify small molecule agonists of the estrogen related receptor signaling pathway with the pleiotropic PPARgamma coactivator (PGC) from Tox21 10K library (AID 1224842); note: nearly all actives have a fitted effect of over 15% in size
Method in brief: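 PGC/ERR reporter cells (NTP line) were seeded 2,000 per well, rested 6 h at 37 C/5% CO2, then pin-dosed with compounds in DMSO for 18 h at 37 C; luciferase read by One-Glo luminescence after 30 min at room temperature.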

[15] = qHTS assay to identify small molecule antagonists of the estrogen related receptor (ERR) signaling pathway - cell viability counter screen (AID 1224818);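 note: series mostly up to about 46 µM; viability measured after 17.5 h of compound exposure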
Method in brief: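 Multiplexed counter screen to separate cytotoxic compounds from true ERR modulators. ERR cells received DMSO-dissolved compounds after a 6 h pre-incubation, were exposed 17.5 h at 37 C, then assayed with CellTiter-Fluor fluorescence.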

[16] = qHTS assay to identify small molecule antagonists of the estrogen related receptor (ERR) signaling pathway (AID 1224819;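 note: luminescence from an ERR-driven luciferase reporter measured with One-Glo reagent; series mostly up to about 46 µM; nearly all actives have a fitted effect of over 50% in size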)
Method in brief: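 Seed ERR cells 2,000/well; rest 6 h at 37 C/5% CO2; pin compounds in DMSO; incubate 18 h at 37 C; add One-Glo; wait 30 min at room temperature; measure luminescence.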

[17] = qHTS assay to identify small molecule agonists of the estrogen related receptor (ERR) signaling pathway (AID 1224820)
Method in brief: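 Quantitative HTS of the LOPAC library used NTP ERR reporter cells treated 18 h at 37 C. Signal is luminescence after One-Glo addition and a 30 min room-temperature incubation.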

[18] = tested on: estrogen-related receptor alpha (ERRalpha) with PGC-1alpha coactivator, human; experiment: qHTS assay to identify small molecule antagonists of the estrogen related receptor signaling pathway with the pleiotropic PPARgamma coactivator (PGC) (AID 1224821; calls by dose curve)
Method in brief: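 Quantitative HTS for antagonism: PGC/ERR cells received compounds after 6 h attachment and were incubated 18 h at 37 C, with luminescence (One-Glo) as the endpoint.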

[19] = qHTS assay to identify small molecule antagonists of the estrogen related receptor signaling pathway with the pleiotropic PPARgamma coactivator (PGC) cell viability counter screen (AID 1224822; note: series mostly up to about 46 µM)
Method in brief: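 Cells: PGC/ERR, 2,000/well, 1536-well format. Pre-incubation 6 h, 37 C/5% CO2. Compound exposure 17.5 h, 37 C. Detection: CellTiter-Fluor, 30 min, fluorescence.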

[20] = qHTS assay to identify small molecule agonists of the estrogen related receptor signaling pathway with the pleiotropic PPARgamma coactivator (PGC) (AID 1224823)
Method in brief: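 Cell-based luciferase assay in the NTP-supplied PGC/ERR line, 2,000 cells/well; 18 h compound exposure at 37 C, luminescence after One-Glo.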

Measured: Potency

CC1(C)[C@@H]2CC[C@@]1(C)C(=O)C2
inactive: [1] | [2] | [3] | [4] | [5] | [6] | [7] | [8] | [9] | [10] | [11] | [12] | [13] | [14]

CC(=O)NS(=O)(=O)c1ccc(N)cc1
inactive: [1] | [2] | [3] | [4] | [5] | [6] | [7] | [8] | [9] | [10] | [11] | [12]

Cn1cc[nH]c1=S
inactive: [2] | [3] | [4] | [5] | [6] | [7] | [8] | [9] | [11] | [12]

Cc1cc(=O)[nH]c(=S)[nH]1
inactive: [1] | [2] | [3] | [6] | [7] | [8] | [9] | [10] | [11] | [12]

O=C1NC(=O)c2ccccc21
inactive: [1] | [2] | [3] | [6] | [7] | [8] | [9] | [10] | [11] | [12]

N=C(N)c1ccc(OCCCCCOc2ccc(C(=N)N)cc2)cc1
inactive: [1] | [2] | [3] | [4] | [5] | [6] | [7] | [8] | [12]

NC(=O)c1cnccn1
inactive: [1] | [2] | [3] | [15] | [16] | [17] | [18] | [19] | [20] | [6] | [7] | [8] | [9] | [10] | [11] | [12] | [13] | [14]

O=C(O)CS
inactive: [1] | [2] | [3] | [6] | [7] | [8] | [9] | [12]

CCCC(CCC)C(=O)O
inactive: [2] | [3] | [15] | [19] | [6] | [7] | [8] | [9] | [12]

— PubChem BioAssay (Tox21)
